PfHsp90 yeast 2: inhibits growth of yeast expressing Plasmodium falciparum Hsp90. S. cerevisiae expressing PfHsp90, BacTiter-Glo ATP, 48 h; yeast lacking PDR1 and PDR3 efflux regulators. inhibition, % at 9.4 µM. 0.32% of 310,000 active. AID 504621;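 active = every replicate shows inhibition above about 80%, whatever the replicate mean, limit read from the data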;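 note: 0% = DMSO neutral controls and 100% = 20 µM radicicol positive controls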
TIM10 inh: TIM10 yeast growth inhibition. S. cerevisiae TIM10 strain growth, BacTiter-Glo luminescence, 24 h. inhibition, % at 10 µM. 1.4% of 330,000 active;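 active = inhibition of 40% or more at the single tested concentration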;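 note: wild-type TIM10 isogenic control strain grown at permissive 25 °C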
tim23-1 inh: tim23-1 yeast growth inhibition. S. cerevisiae tim23-1 growth, BacTiter-Glo luminescence, 24 h. inhibition, % at 20 µM. 1.3% of 330,000 active. AID 463212;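 active = growth inhibition of the mutant yeast at or above 50%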;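 note: temperature-sensitive mutant grown at 25 °C; plate controls were DMSO-treated mutant yeast for no effect and medium wells lacking yeast for full effect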
NLRP3 yeast inh: NALP3 inhibition in yeast; inhibition, % at 10 µM; AID 2825; 0.39% of 330,000 active; Yeast reconstituted NLRP3/ASC/caspase-1, beta-gal luminescence, 24 h;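 active = inhibition of 50% or more; inactive = inhibition below 50%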;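 note: plate controls were induced DMSO wells for no effect and uninduced yeast grown without galactose for full effect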
NALP1 yeast inh: blocks the NALP1 inflammasome reconstituted in yeast; AID 2071; inhibition, % at 10 µM; S. cerevisiae NALP1/ASC/caspase-1 growth, X-gal OD620, 72 h; 0.61% of 280,000 active; in the data active = inhibition mostly above about 24%, no sharp cut-off; inactive = mostly below about 32%
tim10-1 inh: growth inhibitors of tim10-1 mutant yeast | S. cerevisiae tim10-1 ts strain growth, BacTiter-Glo, 24 h | inhibition, % at 20 µM | 2.2% of 330,000 active;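 active = inhibition of at least 40%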;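 note: mutant grown at 25 °C; 0% = DMSO wells with yeast and 100% = wells holding no yeast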
tim10-1 confirm: confirmation of tim10-1 mutant yeast growth inhibitors; shares compounds with tim10-1 inh; S. cerevisiae tim10-1 ts strain growth, BacTiter-Glo, 24 h; inhibition, % at 20 µM; 56% of 7,400 active;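 active = inhibition of yeast growth at or above a set limit in either of two repeat tests at 20 µM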;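 note: tim10-1 mutant grown at permissive 25 °C to find synthetic lethal compounds; 0% = DMSO yeast wells and 100% = medium wells without yeast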
TIM10 conf: TIM10 yeast growth inhibition, confirmed. shares compounds with TIM10 inh. S. cerevisiae tim10 strain growth, BacTiter-Glo luminescence, 24 h. inhibition, % at 10 µM. 63% of 4,600 active;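 active = inhibition of yeast growth at or above a set limit in either of two replicates at 10 µM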;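 note: this counterscreen used the strain with wild-type TIM10; 0% = yeast with DMSO and 100% = medium wells lacking yeast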
tim23-1 conf: confirmation of tim23-1 mutant yeast growth inhibitors. shares compounds with tim23-1 inh. S. cerevisiae tim23-1 growth, BacTiter-Glo luminescence, 24 h. inhibition, % at 20 µM. 83% of 4,400 active. AID 463218;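 active = inhibition above about 39% in either of two replicate wells at 20 µM, limit read from the data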;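 note: temperature-sensitive tim23-1 mutant grown at 25 °C; 0% = DMSO wells with yeast and 100% = medium wells without yeast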
An asterisk follows results filed as active; / = no result given. Sampled rows, rich in hits. Any-hit rate of the full collection: about 4.1%.

SMILES	PfHsp90 yeast 2	TIM10 inh	tim23-1 inh	NLRP3 yeast inh	NALP1 yeast inh	tim10-1 inh	tim10-1 confirm	TIM10 conf	tim23-1 conf
Cc1nn2c(-c3ccncc3)nnc2c2ccccc12	-58.8	76.0*	51.6*	17.0	24.5	56.8*	65.1*	74.5*	42.6*
CCN1CCN(CCCNC(=O)c2ccc(/C=C3/Oc4ccccc4N(Cc4cccc(C)c4)C3=O)cc2)CC1	35.2	-1.8	57.0*	11.8	23.0	48.9*	6.8	/	48.4*
CC(C)OCCCn1c(=O)c2ccccc2n2c(CCC(=O)N3CCN(c4ccccn4)CC3)nnc12	-6.3	10.8	4.6	2.7	1.3	16.4	/	/	/
CC(C)CN(C(=O)c1ccc(F)cc1F)c1c(N)n(CC(C)C)c(=O)[nH]c1=O	2.0	-15.4	10.4	-1.0	0.5	-2.7	/	/	/
CSc1nnc2c3cc(F)ccc3n(C)c2n1	83.5*	77.0*	51.5*	33.6	14.9	47.8*	61.0*	80.8*	50.5*
O=Cc1c(-c2ccccc2)cc2oc3ccccc3cc1-2	13.1	24.0	38.1	41.8	-11.8	16.9	/	/	/
COC(=O)/C(C#N)=C/c1c[nH]c2ccccc12	-13.6	-5.1	17.9	43.3	-0.8	-13.5	/	/	/
CCCN(CCC)CCNS(=O)(=O)c1ccc2c(c1)CCN2C(=O)C1CCC1	3.5	10.5	13.3	9.2	6.7	9.3	/	/	/
Cc1ccc(C)c(OC(=O)C2CSC3(C)CCC(=O)N23)c1C (stereo not given)	-20.9	10.8	31.5	22.3	/	21.5	/	/	/
CC(=O)Nc1nc2c(s1)CCc1ccccc1-2	-10.0	0.1	10.7	8.6	21.5	9.0	/	/	/
NS(=O)(=O)c1ccc(NC(=O)c2ccc(S(=O)(=O)N3CCCCCC3)cc2)cc1	/	-4.8	10.1	19.9	/	3.0	/	/	/
N/C(Cc1ccccc1)=N\OC(=O)c1cccc2ccccc12	-7.9	85.2*	68.1*	-4.8	78.0	76.7*	57.2*	90.9*	49.6*
Cc1ccccc1CSc1nnc(-c2cccs2)n1Cc1ccco1	-5.3	31.1	46.2	-27.9	4.4	34.2	/	/	/
Cc1cccc(Nc2nc(-c3ccc(O)cc3O)cs2)n1	-73.0	32.9	87.2*	23.4	11.9	43.4*	38.2*	/	71.8*
CCOc1ccccc1NC(=O)CSc1nnnn1C1CCCC1	1.0	12.7	13.5	-3.3	5.3	25.3	/	/	/
CCN(C[C@H]1N[C@@](C)(C(=O)OC)[C@H]2C(=O)N(C)C(=O)[C@@H]12)S(=O)(=O)c1ccc(OC)cc1	14.8	4.7	-2.9	11.1	/	-6.7	/	/	/
COc1cc(Nc2nc3c(N)cc(C(F)(F)F)cc3nc2-c2ccccc2)cc(OC)c1OC	-1.3	/	/	/	/	/	/	/	/
O=C(CSc1cn[nH]n1)Nc1cccc(C(F)(F)F)c1	6.4	8.1	0.6	20.9	8.7	-6.6	/	/	/
O=C(COC(=O)c1ccc([N+](=O)[O-])s1)c1ccc[nH]1	-22.0	79.5*	63.7*	36.5	/	63.0*	70.8*	84.4*	58.2*
CN(C(=O)c1cccc(NC(=O)Cc2ccc(NC(=O)C3CCN(C(=O)C4CCCC4)CC3)cc2)c1)C1CC1	1.4	/	/	/	/	/	/	/	/
CCOc1ccc(S(=O)(=O)NCCC(=O)NCc2ccncc2)cc1	/	-0.4	-1.5	14.6	/	-0.9	/	/	/
Cc1cccc(N2C(=O)CN(Cc3sccc3C)C2=S)c1	-17.4	30.5	39.7	15.6	16.4	21.3	/	/	/
Cc1cc(OCc2cc(C(=O)N3CCC(Oc4cccnc4)CC3)no2)cc(C)c1Cl	-2.4	40.5*	51.4*	7.1	8.5	60.8*	38.3*	47.5*	55.0*
CCOCCCNC(=S)N1CCC(C(=O)c2ccc3c(c2)OCCO3)CC1	5.7	2.2	32.3	7.0	7.9	1.9	/	/	/
Cc1ccc(NC(=O)CN(C)C2CCCCC2)cc1Cl	-25.9	-3.9	3.8	25.4	20.9	-15.0	/	/	/
SMILES	PfHsp90 yeast 2	TIM10 inh	tim23-1 inh	NLRP3 yeast inh	NALP1 yeast inh	tim10-1 inh	tim10-1 confirm	TIM10 conf	tim23-1 conf
NS(=O)(=O)c1ccc(CNC(=O)/C=C/c2cccc(Cl)c2)cc1	-15.0	-14.1	-3.0	13.9	24.8	-1.1	/	/	/
CCCc1[nH]nc2c1C(c1ccc(OC)cc1OC)C(C#N)=C(N)O2 (stereo not given)	-3.7	47.3*	51.2*	3.8	2.0	44.0*	36.3*	37.5*	50.5*
COC(=O)C1=C(C)N(c2cc(C)cc(C)c2)/C(=C/c2ccco2)C1=O	0.5	39.4	54.1*	-4.8	8.5	55.4*	28.1	/	50.0*
FC(F)(F)c1nnc(-c2ccccc2)nc1Sc1ccc(Cl)cc1	-6.6	31.1	62.3*	15.9	/	50.6*	48.9*	/	46.8*
Cc1ccccc1C(=O)NC1CCN(C(=O)Nc2ccc(F)cc2)CC1	28.0	-0.1	8.1	16.5	8.9	-7.3	/	/	/
COc1ccccc1CNC(=O)/C(C#N)=C/c1ccc(OC)c(OC)c1OC	13.1	23.5	53.5*	13.5	-4.4	46.0*	44.9*	/	-22.6
Brc1ccc2c(c1)OCCOCCOc1cc(Br)ccc1OCCOCCOCCO2	10.4	35.1	61.9*	35.9	49.7	56.5*	62.4*	/	72.0*
Cc1cccc(N2CCN(C(=S)NCc3ccco3)CC2)c1C	-40.7	19.6	53.0*	20.3	42.7	55.1*	47.7*	/	43.0*
Cc1ccc(-c2n[nH]c(=S)n2Cc2ccccc2)cc1	12.5	39.4	23.8	19.7	1.8	31.7	/	/	/
Cc1ccc(OCc2cc(C(=O)NCc3cnn(-c4cccc(F)c4)c3)no2)cn1	-14.8	21.6	62.1*	22.2	6.5	43.7*	-7.8	/	59.7*
O=[N+]([O-])c1ccc(CNc2ccc(Cl)cc2)s1	-8.0	56.3*	60.6*	30.6	/	56.8*	54.5*	64.8*	68.4*
CCOc1cccc(NCc2cc3c(C(C)(C)C)nn(-c4ccccc4)c3[nH]c2=O)c1	-11.7	42.2*	67.8*	24.1	9.0	49.8*	41.8*	24.9	65.2*
CSc1ccc(S(=O)(=O)N2c3ccccc3CC2C)cc1 (stereo not given)	13.1	-5.3	22.0	32.2	5.2	16.4	/	/	/
Cc1nc(N2CCN(c3ccccc3O)CC2)c2c(-c3ccccc3)csc2n1	-40.0	33.5	50.6*	26.7	12.6	42.3*	31.5*	/	48.2*
O=C(Nc1nnc(Cc2ccccc2)s1)c1ccco1	-11.4	33.8	54.2*	21.3	-0.2	50.3*	29.2*	/	42.7*
O=S(=O)(c1cccc(-c2nc3ccccc3s2)c1)N1CCOCC1	/	43.1*	52.5*	-39.8	1.8	40.6*	39.7*	30.3*	40.4*

Screening results from PubChem BioAssay.
